{
  "source": "the supplement of paper PMC3656093",
  "note": "± gives the standard deviation of the averaged measurements. In all, about 1,900 compounds were measured (“CD40L-induced NF-kB luciferase activity, plate-corrected, relative to DMSO (0) and IKK inhibitor VII (-100) controls”: median about 0.032, lowest 2% from about -26 on). For the sample, the lowest values were picked, then their nearest neighbours and some compounds at random.",
  "data": [
    {"test_system": "BL2-NFkB-Luc", "experiment": "CD40L-induced NF-kB luciferase activity, plate-corrected, relative to DMSO (0) and IKK inhibitor VII (-100) controls (% normalized activity); higher = more NF-kB reporter activity (less inhibition)", "details": "9.4 µM; stimulus: tCD40L 64 ng/ml; 4.5 h", "protocol": "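BL2 B cells with a stable NF-kB response-element luciferase reporter (BL2-NFkB-Luc), 384-well. Cells were pre-incubated with compound at 9.4 uM for 1 h at 37 C, then stimulated with 64 ng/ml trimerized CD40L for 4.5 h; luciferase was read with Steady-Glo. Signal was normalised per plate in Genedata (median DMSO neutral control = 0, median IKK inhibitor VII at 50 uM = -100) with Assay Median plate-pattern correction; duplicate plates.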", "values": [
      {"smiles": "Cc1ccc2c(c1)c(=O)c1c3n2CCN(C(=O)CCl)C3CC1", "note": "(centres undefined)", "CD40L-induced NF-kB luciferase activity": "-2.91 ± 2.5"},
      {"smiles": "COc1ccc(C2C(=O)c3ccccc3C2=O)cc1", "CD40L-induced NF-kB luciferase activity": "0.868 ± 0.29"},
      {"smiles": "COc1ccc(C2N3CC4(C)CN2CC(C)(C3)C4)cc1OC", "note": "(centres undefined)", "CD40L-induced NF-kB luciferase activity": "-1.8 ± 1.9"},
      {"smiles": "CCCC(=O)O[C@]1(C(=O)CCl)[C@@H](C)C[C@H]2[C@@H]3CCC4=CC(=O)C=C[C@]4(C)[C@@]3(F)C(=O)C[C@@]21C", "CD40L-induced NF-kB luciferase activity": "-27.9 ± 3.7"},
      {"smiles": "COc1ccc(-c2coc3cc(OC(=O)N4CCOCC4)ccc3c2=O)cc1", "CD40L-induced NF-kB luciferase activity": "5.32 ± 1.2"},
      {"smiles": "CCNC(=O)c1c(N)sc2c1CCCCC2", "CD40L-induced NF-kB luciferase activity": "2.16 ± 2.4"},
      {"smiles": "CCCCC[C@H](O)/C=C/[C@@H]1[C@@H](CCCCCCC(=O)O)[C@@H](O)C[C@H]1O", "CD40L-induced NF-kB luciferase activity": "-29.5 ± 5.2"},
      {"smiles": "COc1ccc2c(c1)[nH]c1c(=O)n(Cc3ccccn3)cnc12", "CD40L-induced NF-kB luciferase activity": "-0.0285 ± 6.5"},
      {"smiles": "COc1ccc(-c2cc(=Nc3ccc(C)cc3)c3ccccc3o2)cc1", "CD40L-induced NF-kB luciferase activity": "2.07 ± 3"},
      {"smiles": "O=C(Nc1ccc(C(=O)NC2CCCCC2)cc1)c1cccnc1", "CD40L-induced NF-kB luciferase activity": "0.625 ± 0.58"},
      {"smiles": "O=c1ccn([C@@H]2O[C@H](CO)[C@@H](O)[C@H]2O)c(=O)[nH]1", "CD40L-induced NF-kB luciferase activity": "-6.55 ± 1.5"},
      {"smiles": "O=C(O)c1ccc(C(=O)C(=O)c2ccccc2)cc1", "CD40L-induced NF-kB luciferase activity": "-6.47 ± 15"},
      {"smiles": "COc1ccc(/C=C/C(=O)Nc2ccccc2C(=O)O)cc1OC", "CD40L-induced NF-kB luciferase activity": "-57.1 ± 1.6"},
      {"smiles": "Cc1ccc(C=NNc2nc(C(C)(C)C)cs2)o1", "CD40L-induced NF-kB luciferase activity": "37 ± 13"},
      {"smiles": "COc1ccccc1C1C(C#N)=C(N)Oc2c1oc(CO)cc2=O", "note": "(centres undefined)", "CD40L-induced NF-kB luciferase activity": "-1.31 ± 0.27"},
      {"smiles": "CC(=O)Oc1ccc(C2OC(=O)c3ccccc3N2C(C)=O)cc1", "note": "(centres undefined)", "CD40L-induced NF-kB luciferase activity": "-32.9 ± 1"},
      {"smiles": "O=S(=O)(NCCCCCNS(=O)(=O)c1ccccc1)c1ccccc1", "CD40L-induced NF-kB luciferase activity": "-7.09 ± 9.8"},
      {"smiles": "COc1ccc(O)c(C(=O)/C=C/c2cc3ccccc3o2)c1", "CD40L-induced NF-kB luciferase activity": "83.3 ± 3.2"},
      {"smiles": "O=C1c2ccccc2C2(c3ccccc3)NCCN12", "note": "(centres undefined)", "CD40L-induced NF-kB luciferase activity": "1.37 ± 7"},
      {"smiles": "CC(=O)[C@@]1(O)CC[C@H]2[C@@H]3C[C@H](C)C4=CC(=O)CC[C@]4(C)[C@H]3CC[C@@]21C", "CD40L-induced NF-kB luciferase activity": "-15.7 ± 2.4"},
      {"smiles": "Cc1ccc(S(=O)(=O)NC(C(=O)Oc2cc3oc(=O)cc(C)c3cc2Cl)C(C)C)cc1", "note": "(centres undefined)", "CD40L-induced NF-kB luciferase activity": "-3.08 ± 0.98"},
      {"smiles": "COc1cc(CNCCc2c[nH]c3ccccc23)cc(Cl)c1OCC(N)=O", "CD40L-induced NF-kB luciferase activity": "-2.87 ± 1.6"},
      {"smiles": "CCOC(=O)C(=Cc1ccccc1OC)C(=O)OCC", "CD40L-induced NF-kB luciferase activity": "-29 ± 6.1"},
      {"smiles": "CCOC(=O)C(=O)N1CCN(c2ccccc2OC)CC1", "CD40L-induced NF-kB luciferase activity": "-1.99 ± 1.9"},
      {"smiles": "Cc1ccc(OCc2nc(-c3cccnc3)no2)cc1C", "CD40L-induced NF-kB luciferase activity": "34.5 ± 7.5"},
      {"smiles": "CC1(C)O[C@@H]2C[C@H]3[C@@H]4C[C@H](F)C5=CC(=O)C=C[C@]5(C)[C@@]4(F)[C@@H](O)C[C@]3(C)[C@]2(C(=O)CO)O1", "CD40L-induced NF-kB luciferase activity": "-23.7 ± 1.8"},
      {"smiles": "Cc1ccc2c(c1)C(O)(c1c(C)[nH]c3ccccc13)C(=O)N2", "note": "(centres undefined)", "CD40L-induced NF-kB luciferase activity": "3.92 ± 8.9"},
      {"smiles": "COc1ccc2[nH]c(=O)c(CN(C(=O)c3ccco3)C(C)C)cc2c1", "CD40L-induced NF-kB luciferase activity": "0.241 ± 0.71"},
      {"smiles": "CC(=O)O[C@H]1C(=O)[C@@]2(C)[C@H]([C@H](OC(=O)c3ccccc3)[C@]3(O)C[C@H](OC(=O)[C@H](O)C(NC(=O)c4ccccc4)c4ccccc4)C(C)=C1C3(C)C)[C@]1(OC(C)=O)CO[C@@H]1C[C@@H]2O", "note": "(some centres undefined)", "CD40L-induced NF-kB luciferase activity": "-33.4 ± 1.3"},
      {"smiles": "COc1ccc(CN2CCC(=O)NC2=O)cc1", "CD40L-induced NF-kB luciferase activity": "4.64 ± 6"},
      {"smiles": "CN(CCc1cnn(C)c1)Cc1nc(CC2CC2)no1", "CD40L-induced NF-kB luciferase activity": "-0.906 ± 0.31"},
      {"smiles": "O=c1cnn([C@@H]2O[C@H](CO)[C@@H](O)[C@H]2O)c(=O)[nH]1", "CD40L-induced NF-kB luciferase activity": "10.5 ± 4.8"},
      {"smiles": "C[C@]12CCC(=O)C=C1CC[C@@H]1[C@@H]2CC[C@@]2(C)[C@H]1CC[C@]2(O)C(=O)CO", "CD40L-induced NF-kB luciferase activity": "-8.87 ± 3.8"},
      {"smiles": "CC(=O)OCC(=O)C1=CCC2C3CCC4=CC(=O)C=CC4(C)C3(F)C(OC(C)=O)CC12C", "note": "(centres undefined)", "CD40L-induced NF-kB luciferase activity": "-4.87 ± 4.6"},
      {"smiles": "COc1ccc(C2C3=C(OC(C)=O)c4ccccc4C3=Nc3c2c(=O)n(C)c(=O)n3C)cc1", "note": "(centres undefined)", "CD40L-induced NF-kB luciferase activity": "6.21 ± 0.2"},
      {"smiles": "O=C(O)[C@@H](O)c1ccccc1", "CD40L-induced NF-kB luciferase activity": "-1.47 ± 0.027"},
      {"smiles": "CCCC1O[C@@H]2C[C@H]3[C@@H]4CCC5=CC(=O)C=C[C@]5(C)[C@H]4[C@@H](O)C[C@]3(C)[C@]2(C(=O)CO)O1", "note": "(some centres undefined)", "CD40L-induced NF-kB luciferase activity": "-26 ± 0.65"},
      {"smiles": "O=C1OC(c2ccc(O)cc2)(c2ccc(O)cc2)c2ccccc21", "CD40L-induced NF-kB luciferase activity": "0.943 ± 1.8"},
      {"smiles": "OCC1(CCOc2ccccc2)CCN(CCCn2cccn2)CC1", "CD40L-induced NF-kB luciferase activity": "-3.68 ± 2.7"},
      {"smiles": "COc1ccccc1/C=C/C(=O)OCCN1CCOCC1", "CD40L-induced NF-kB luciferase activity": "2.92 ± 4.6"},
      {"smiles": "C[C@]12CCC(=O)C=C1CC[C@@H]1[C@@H]2[C@@H](O)C[C@@]2(C)[C@H]1CC[C@]2(O)C(=O)CO", "CD40L-induced NF-kB luciferase activity": "-24.3 ± 5.5"},
      {"smiles": "COc1cc(OC)cc(C(C)=O)c1", "CD40L-induced NF-kB luciferase activity": "-2.98 ± 1.2"},
      {"smiles": "C[C@]12CCC(=O)C=C1[C@H](O)C[C@@H]1[C@@H]2[C@@H](O)C[C@@]2(C)[C@H]1CC[C@]2(O)C(=O)CO", "CD40L-induced NF-kB luciferase activity": "-8.7 ± 4.6"},
      {"smiles": "CC(=O)OCC(=O)[C@@]1(O)CC[C@H]2[C@@H]3CCC4=CC(=O)CC[C@]4(C)[C@H]3[C@@H](O)C[C@@]21C", "CD40L-induced NF-kB luciferase activity": "-31.1 ± 6.7"},
      {"smiles": "COC(=O)C1=C(C)N(C)C(=S)NC1c1ccc(Cl)cc1", "note": "(centres undefined)", "CD40L-induced NF-kB luciferase activity": "-1.51 ± 7.8"},
      {"smiles": "CC(=O)[C@@]1(O)CC[C@H]2[C@@H]3C[C@H](C)C4=CC(=O)C=C[C@]4(C)[C@@]3(F)[C@@H](O)C[C@@]21C", "CD40L-induced NF-kB luciferase activity": "-27 ± 2.1"},
      {"smiles": "CC[C@]1(O)C[C@@H]2CN(CCc3c([nH]c4ccccc34)[C@@](C(=O)OC)(c3cc4c(cc3OC)N(C)[C@H]3[C@@](O)(C(=O)OC)[C@H](OC(C)=O)[C@]5(CC)C=CCN6CC[C@]43[C@@H]65)C2)C1", "CD40L-induced NF-kB luciferase activity": "-54.7 ± 1.7"},
      {"smiles": "CC1CCCC(C)N1NC(=O)c1ccc(Cl)c(S(N)(=O)=O)c1", "note": "(centres undefined)", "CD40L-induced NF-kB luciferase activity": "4.34 ± 1.3"},
      {"smiles": "CC(=O)OCC(=O)[C@@]12OC(C)(C)O[C@@H]1C[C@H]1[C@@H]3C[C@H](F)C4=CC(=O)C=C[C@]4(C)[C@@]3(F)[C@@H](O)C[C@@]12C", "CD40L-induced NF-kB luciferase activity": "-11.4 ± 5.5"}
    ]}
  ]
}
